# Reference: PubChem BioAssay AID624156 (Broad Institute, 2012)
# About 900 (2%) of roughly 46,000 compounds were called active. Not shown: some 1% with an inconclusive outcome. Many of the other results were omitted from the sample, so actives are more common in it than they were. Unmarked numbers belong to inactive results. No stated cut-off is given here; in the data, active means ROS induction above about 79% (passing the limit was not always enough); inconclusive means no clear call, values can overlap the other calls.
# Assay: ROS inducers in U2OS cancer cells, primary screen, cell-based, H2DCF-DA fluorescence (AID 624156);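 further: 0% = DMSO vehicle median and 100% = reference compound median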
# Details: at 10 µM, hits give high values
row,SMILES,ROS induction (% of piperlongumine)
1,CC1C=CCC2C(=O)N(c3cccc(Cl)c3)C(=O)C12 (stereo unspecified),-5.69%
2,Brc1ccc(CSc2c[nH]c3ccccc23)cc1,-17.1%
3,O=C(Nc1ccccc1Cl)c1ccccc1S(=O)(=O)c1ccccc1[N+](=O)[O-],134% (active)
4,Fc1ccc(NCc2cn(-c3ccccc3)nc2-c2cccs2)c(F)c1,-6.92%
5,CCn1c2ccccc2c2nnc(SCC(=O)O)nc21,-16.9%
6,Cc1cc(C(C)(C)C)cc(S(=O)(=O)Nc2ccc(C(=O)N3CCC(C)CC3)cc2)c1C,5.57%
7,O=C(c1cc([N+](=O)[O-])ccc1NCc1cccnc1)N1CCOCC1,1.17%
8,Cc1sc2ncnc(SCC(=O)Nc3ccccc3)c2c1-c1ccccc1,-2.63%
9,O=C(NC1CCCCCCC1)c1cccs1,-3.89%
10,Cc1cccc(N2CCN(C(=O)CC3(CC4=NS(=O)(=O)c5ccccc5N4)CCCC3)CC2)c1C,172% (active)
11,O=C(CN(Cc1ccc(Cl)cc1Cl)S(=O)(=O)c1ccccc1)N1CCCC1,-2.84%
12,COc1ccc(C)cc1S(=O)(=O)N1CCN(C)CC1,-20.4%
13,CCCn1c2ccccc2c2nnc(SCC(=O)Nc3cccc4ccccc34)nc21,91.7% (active)
14,C[C@@H]1CCCCO[C@H](CN(C)S(=O)(=O)c2cccs2)[C@@H](C)CN([C@H](C)CO)C(=O)c2cc(NC(=O)Nc3ccccc3)ccc2O1,37.3%
15,COC(=O)c1sccc1NC(=O)Cc1noc2ccc(C)cc12,-3.41%
16,C[C@H]1CN([C@@H](C)CO)C(=O)Cc2cc(NC(=O)Cc3ccccc3)ccc2O[C@@H]1CN(C)Cc1ccc(Cl)c(Cl)c1,88.2% (active)
17,C[C@H]1CN([C@@H](C)CO)C(=O)Cc2cc(NS(=O)(=O)c3cccs3)ccc2O[C@H]1CN(C)Cc1ccncc1,-8.79%
18,C[C@H](CO)N1C[C@H](C)[C@H](CN(C)C(=O)Nc2ccc(F)cc2)Oc2ncc(-c3cc4ccccc4o3)cc2C1=O,130% (active)
19,S=C(NCCc1ccc(Cl)cc1)Nc1ccccc1,-13.7%
20,C[C@H]1CN([C@@H](C)CO)C(=O)Cc2cc(NC(=O)Nc3ccc4c(c3)OCO4)ccc2O[C@H]1CN(C)Cc1ccc(C(=O)Nc2ccccc2N)cc1,29.3%
21,C[C@@H]1CN([C@H](C)CO)C(=O)Cc2cc(NS(=O)(=O)c3cn(C)cn3)ccc2O[C@@H]1CN(C)C(=O)Nc1ccccc1,-5.68%
22,CN(C(=O)c1noc2c1CSc1ccccc1-2)c1cccc(C(F)(F)F)c1,-4.5%
23,Cn1c(COc2ccc(C(C)(C)c3ccccc3)cc2)n[nH]c1=S,-8.56%
24,O=C1c2ccccc2S(=O)c2ccccc2S(=O)(=O)N1Cc1ccccc1 (stereo unspecified),205% (active)

row,SMILES,ROS induction (% of piperlongumine)
1,Cc1ccc(Nc2nc(C)cc(C)c2C(N)=O)cc1,19.7%
2,CC(C)C1N=C2c3ccccc3N=C(SCC(=O)c3ccc(Br)cc3)N2C1=O (stereo unspecified),63.2%
3,C[C@@H]1CN([C@@H](C)CO)C(=O)Cc2cc(NC(=O)Cc3ccccc3)ccc2O[C@@H]1CN(C)Cc1ccc(Oc2ccccc2)cc1,115% (active)
4,COC(=O)c1ccccc1NC(=O)CSc1n[nH]c(-c2ccncc2)n1,-0.326%
5,O=S(=O)(NCc1csc(-c2cccnc2)n1)c1ccc2c(c1)CCCC2,5.59%
6,Cc1nn(C)cc1C(=O)c1ccccc1,36.5%
7,COCCCNC(=O)[C@@]1(Cc2ccccc2)COC(c2ccc(OCCCO)cc2)=N1,11.7%
8,C=CCn1c(=S)sc2c(SCC(=O)N3CCc4ccccc43)ncnc21,-9.07%
9,O=C(Oc1c(Br)cc(Br)c2cccnc12)N1CCOCC1,3.35%
10,Cc1noc(C)c1NC(=O)Nc1ccc2c(c1)CC(=O)N([C@H](C)CO)C[C@@H](C)[C@@H](CN(C)Cc1ccc(C(F)(F)F)cc1)O2,6.6%
11,O=C(CSc1nnc(-c2ccccc2)c(-c2ccccc2)n1)Nc1ccccc1,-5.87%
12,C[C@@H]1CN([C@H](C)CO)C(=O)c2cc(NS(=O)(=O)c3ccc(F)cc3)ccc2O[C@H]1CN(C)C(=O)Nc1cccc2ccccc12,6.38%
13,C[C@@H]1CN([C@@H](C)CO)C(=O)c2cc(NC(=O)Cc3ccccc3)ccc2O[C@H]1CN(C)Cc1ccc(Cl)c(Cl)c1,44.7%
14,Cc1ccc2nc(Nc3ccccc3)cc(C)c2c1,178% (active)
15,C[C@@H]1CN([C@H](C)CO)C(=O)Cc2cc(NC(=O)Cc3ccccc3)ccc2O[C@H]1CN(C)Cc1ccc(Oc2ccccc2)cc1,58.8%
16,O=c1c2ccccc2nc(SCc2cccc(F)c2)n1C1CC1,17.8%
17,C=CC[C@]1(C(=O)NCC(O)CO)N=C(c2ccc(OCCCO)cc2)O[C@H]1c1ccccc1 (stereo partly specified),30.5%
18,C[C@H]1CN([C@@H](C)CO)C(=O)Cc2cc(NS(=O)(=O)c3cccs3)ccc2O[C@@H]1CN(C)Cc1ccc(Oc2ccccc2)cc1,92.6% (active)
19,O=C(CSc1n[nH]c(-c2ccncc2)n1)Nc1ccccc1F,-7%
20,CC(CN1CCCC1)OC(=O)c1cc(C(C)(C)C)cc(C(C)(C)C)c1 (stereo unspecified),21.6%
21,C[C@H]1CN([C@@H](C)CO)C(=O)Cc2cc(NS(=O)(=O)c3cn(C)cn3)ccc2O[C@H]1CN(C)C(=O)Nc1ccc(F)cc1,29.3%
22,FC(F)(F)c1cccc(NC(=S)Nc2cc(-c3cccs3)[nH]n2)c1,-6.71%
23,C[C@H](CO)N1C[C@H](C)[C@H](CN(C)C(=O)Nc2ccc3c(c2)OCO3)Oc2ncc(C#Cc3cccc(F)c3)cc2C1=O,93.9% (active)
24,COC(=O)c1ccc(NC(=S)N2CCOCC2)cc1,-2.33%

row,SMILES,ROS induction (% of piperlongumine)
1,C[C@@H]1CCCCO[C@@H](CN(C)C(=O)NC2CCCCC2)[C@@H](C)CN([C@H](C)CO)C(=O)c2cc(NC(=O)CCC(F)(F)F)ccc2O1,37.6%
2,COc1ccc(C=Nc2ccc(C(C)(C)C)cc2)cc1,-6.06%
3,Cn1nnc(NC(=O)COc2ccc(Cl)cc2Cl)n1,-1.96%
4,Cc1noc(C)c1NC(=O)N(C)C[C@H]1Oc2ccc(NC(=O)C3CCCCC3)cc2CC(=O)N([C@@H](C)CO)C[C@H]1C,-5.41%
5,C[C@@H]1CN([C@H](C)CO)C(=O)Cc2cc(NC(=O)Cc3cn(C)c4ccccc34)ccc2O[C@@H]1CN(C)S(=O)(=O)c1ccccc1,18.9%
6,Cc1ccc(S(=O)(=O)N(C)C[C@@H]2Oc3ccc(NC(=O)Cc4cn(C)c5ccccc45)cc3C(=O)N([C@@H](C)CO)C[C@@H]2C)cc1,-5.66%
7,Cc1cccc(Cn2c(SCc3ccc(C(=O)N4CCCCC4)cc3)nc3ccncc32)c1,-1.54%
8,COC(=O)c1ccc(NCc2cc(O)ccc2O)cc1,10.2%
9,O=C(Nc1cccc(-c2nc3ccccc3o2)c1)c1ccc(Br)cc1,4.05%
10,CC(C)C1Cc2c(sc3nc(SCC(=O)Nc4ccccc4)nc(N)c23)CO1 (stereo unspecified),44%
11,C[C@@H]1CCCCO[C@H](CN(C)Cc2ccncc2)[C@@H](C)CN([C@H](C)CO)C(=O)c2cc(NS(C)(=O)=O)ccc2O1,-7.81%
12,Cn1c(=NC(=O)CCOc2ccccc2)sc2cc(Br)ccc21,1.27%
13,C[C@@H]1CN([C@H](C)CO)C(=O)Cc2cc(NC(=O)Cc3ccccc3)ccc2O[C@@H]1CN(C)Cc1ccccc1,35.5%
14,Cc1nc2ccccn2c1-c1ccnc(SCC(=O)c2ccc(Cl)cc2)n1,102% (active)
15,O=C(c1cncc(NS(=O)(=O)c2ccc(Cl)cc2)c1)N1CCN(Cc2ccccc2)CC1,41.7%
16,Cc1ccc(-n2c(SCC(=O)Nc3cccc(C)c3C)nc3ccccc3c2=O)cc1,-0.837%
17,Cc1noc(C)c1NC(=O)N(C)C[C@H]1Oc2ccc(NC(=O)Nc3ccc(C(F)(F)F)cc3)cc2CC(=O)N([C@@H](C)CO)C[C@@H]1C,87.8% (active)
18,CCOc1ccc2c(=O)c(Oc3ccccc3Br)coc2c1,0.931%
19,C[C@@H]1CN([C@H](C)CO)C(=O)Cc2cc(NC(=O)Nc3ccccc3)ccc2O[C@H]1CN(C)Cc1ccc(Cl)c(Cl)c1,13.3%
20,CNC[C@H]1Oc2ccc(NS(=O)(=O)c3cn(C)cn3)cc2C(=O)N([C@@H](C)CO)C[C@@H]1C,5.85%
21,Cc1ccc2c(c1)c(-c1ccccc1)c(-c1ccccc1)n2CC(O)CNCc1ccco1 (stereo unspecified),4.62%
22,COC(=O)[C@@]1(CCS(=O)(=O)c2ccccc2)N=C(c2ccc(OCCCO)cc2)O[C@H]1c1ccccc1N=[N+]=[N-],33.1%
23,COc1ccc(NC(=O)N(C)C[C@@H]2Oc3ncc(-c4cccc(OC)c4)cc3C(=O)N([C@H](C)CO)C[C@@H]2C)cc1,69.6%
